Laboratory results published in the supplement of paper PMC8728848.
Shown is part of a subset that was picked to be rich in the strongest signals.

Assays:
Test in all cases: glycan array binding signal (z-score within array); higher = stronger binding
Settings in all cases: glycan notation: IUPAC condensed, linker removed
[1] = molecular target: Fuc(a1-2)Gal(b1-3)GlcNAc(b1-3)Gal(b1-4)Glc
Outline: (§1)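 Glycan array data came from 3228 arrays in the Consortium for Functional Glycomics database, and only arrays with an available protein sequence were kept. Glycan names were put into IUPAC-condensed notation, and columns mapping to the same glycan were averaged. The binding signal is a within-array Z-score, averaged across arrays of one protein sequence run at different concentrations or buffers and across linkers. A negative Z-score can be read as non-binding.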

[2] = molecular target: Fuc(a1-2)Gal(b1-3)GlcNAc(b1-3)[Gal(b1-4)GlcNAc(b1-6)]Gal(b1-4)Glc
Outline: as §1

[3] = molecular target: Fuc(a1-2)Gal(b1-4)GlcNAc(b1-2)[Fuc(a1-2)Gal(b1-4)GlcNAc(b1-4)]Man(a1-3)[Fuc(a1-2)Gal(b1-4)GlcNAc(b1-2)Man(a1-6)]Man(b1-4)GlcNAc(b1-4)GlcNAc
Outline: as §1

[4] = molecular target: Fuc(a1-2)Gal6S(b1-4)Glc6S
Outline: as §1

[5] = molecular target: Fuc(a1-2)[Gal(a1-3)]Gal
Outline: as §1

[6] = molecular target: Fuc(a1-2)[Gal(a1-3)]Gal(b1-3)GlcNAc
Outline: as §1

[7] = molecular target: Fuc(a1-2)[GalNAc(a1-3)]Gal(b1-4)GlcNAc
Outline: as §1

[8] = molecular target: Fuc(a1-2)[GalNAc(a1-3)]Gal(b1-4)GlcNAc(b1-3)GalNAc
Outline: as §1

[9] = molecular target: Fuc(a1-2)[GalNAc(b1-3)]Gal
Outline: as §1

[10] = molecular target: Fuc(a1-3)[Gal(b1-4)]GlcNAc(b1-4)Gal(b1-4)[Fuc(a1-3)]GlcNAc
Outline: as §1

[11] = molecular target: Fuc(a1-3)[Gal(b1-4)]GlcNAc6S
Outline: as §1

[12] = molecular target: Fuc(a1-3)[Gal3S(b1-4)]GlcNAc6S
Outline: as §1

[13] = molecular target: Gal(a1-3)Gal(b1-3)[Fuc(a1-4)]GlcNAc(b1-2)Man(a1-3)[Gal(a1-3)Gal(b1-3)[Fuc(a1-4)]GlcNAc(b1-2)Man(a1-6)]Man(b1-4)GlcNAc(b1-4)GlcNAc
Outline: as §1

[14] = molecular target: Gal(a1-3)Gal(b1-4)GlcNAc
Outline: as §1

[15] = molecular target: Gal(b1-3)GlcNAc(b1-3)Gal(b1-4)[Fuc(a1-3)]GlcNAc(b1-6)[Gal(b1-3)GlcNAc(b1-3)]Gal(b1-4)Glc
Outline: as §1

[16] = molecular target: Gal(b1-3)[Neu5Ac(b2-6)]GalNAc
Outline: as §1

[17] = molecular target: Gal(b1-4)GlcNAc(b1-2)Man(a1-3)[Gal(b1-4)GlcNAc(b1-2)Man(a1-6)]Man(b1-4)GlcNAc(b1-4)GlcNAc
Outline: as §1

[18] = molecular target: Gal(b1-4)GlcNAc(b1-3)Gal(b1-4)GlcNAc(b1-2)Man(a1-3)[Gal(b1-4)GlcNAc(b1-3)Gal(b1-4)GlcNAc(b1-2)Man(a1-6)]Man(b1-4)GlcNAc(b1-4)[Fuc(a1-6)]GlcNAc
Outline: as §1

[19] = molecular target: Gal(b1-4)GlcNAc(b1-6)[Gal(b1-4)GlcNAc(b1-3)]GalNAc
Outline: as §1

[20] = molecular target: Gal(b1-6)Gal
Outline: as §1

[21] = molecular target: Gal3S(b1-3)GlcNAc
Outline: as §1

[22] = molecular target: Gal3S(b1-4)Glc
Outline: as §1

[23] = molecular target: Gal3S(b1-4)Glc6S
Outline: as §1

[24] = molecular target: Gal3S(b1-4)GlcNAc
Outline: as §1

[25] = molecular target: Gal3S(b1-4)GlcNAc6S
Outline: as §1

[26] = molecular target: Gal3S(b1-4)[Fuc(a1-3)]GlcNAc6S
Outline: as §1

[27] = molecular target: GalNAc(a1-3)Gal
Outline: as §1

[28] = molecular target: GalNAc(b1-3)GalNAc
Outline: as §1

[29] = molecular target: GalNAc3S(b1-4)GlcNAc
Outline: as §1

[30] = molecular target: Glc(b1-4)Glc
Outline: as §1

[31] = molecular target: GlcNAc(a1-4)Gal(b1-3)GlcNAc
Outline: as §1

[32] = molecular target: GlcNAc(b1-3)Gal(b1-4)GlcNAc(b1-3)Gal(b1-4)GlcNAc(b1-3)Gal(b1-4)GlcNAc(b1-2)[GlcNAc(b1-3)Gal(b1-4)GlcNAc(b1-3)Gal(b1-4)GlcNAc(b1-3)Gal(b1-4)GlcNAc(b1-6)]Man(a1-6)[GlcNAc(b1-3)Gal(b1-4)GlcNAc(b1-3)Gal(b1-4)GlcNAc(b1-3)Gal(b1-4)GlcNAc(b1-2)Man(a1-3)]Man(b1-4)GlcNAc(b1-4)[Fuc(a1-6)]GlcNAc
Outline: as §1

[33] = molecular target: Man(a1-2)Man(a1-2)Man(a1-6)[Man(a1-3)]Man
Outline: as §1

[34] = molecular target: Man(a1-2)Man(a1-3)[Man(a1-6)]Man(a1-6)[Man(a1-2)Man(a1-3)]Man(b1-4)GlcNAc(b1-4)GlcNAc
Outline: as §1

[35] = molecular target: Neu5Ac(a2-3)Gal(b1-3)GalNAc(b1-4)[Neu5Ac(a2-8)Neu5Ac(a2-3)]Gal(b1-4)Glc
Outline: as §1

[36] = molecular target: Neu5Ac(a2-3)Gal(b1-3)GlcNAc(b1-3)Gal(b1-3)GlcNAc
Outline: as §1

[37] = molecular target: Neu5Ac(a2-3)Gal(b1-3)[GlcNAc(b1-6)]GalNAc
Outline: as §1

[38] = molecular target: Neu5Ac(a2-3)Gal(b1-4)GlcNAc(b1-2)Man(a1-3)[Neu5Ac(a2-3)Gal(b1-4)GlcNAc(b1-2)Man(a1-6)]Man(b1-4)GlcNAc(b1-4)GlcNAc
Outline: as §1

[39] = molecular target: Neu5Ac(a2-3)Gal(b1-4)GlcNAc(b1-3)Gal(b1-4)GlcNAc(b1-3)Gal(b1-4)GlcNAc
Outline: as §1

[40] = molecular target: Neu5Ac(a2-3)Gal(b1-4)GlcNAc(b1-3)Gal(b1-4)GlcNAc(b1-3)[Neu5Ac(a2-3)Gal(b1-4)GlcNAc(b1-3)Gal(b1-4)GlcNAc(b1-6)]GalNAc
Outline: as §1

[41] = molecular target: Neu5Ac(a2-3)Gal(b1-4)[Fuc(a1-3)]GlcNAc6S
Outline: as §1

[42] = molecular target: Neu5Ac(a2-6)Gal(b1-4)GlcNAc(b1-3)Gal(b1-4)GlcNAc(b1-3)[Neu5Ac(a2-6)Gal(b1-4)GlcNAc(b1-3)Gal(b1-4)GlcNAc(b1-6)]GalNAc
Outline: as §1

[43] = molecular target: Neu5Ac(a2-6)GalNAc
Outline: as §1

[44] = molecular target: Neu5Ac(a2-8)Neu5Ac(a2-3)Gal(b1-4)GlcNAc
Outline: as §1

[45] = molecular target: Neu5Ac(a2-8)Neu5Ac(a2-8)Neu5Ac(a2-3)[GalNAc(b1-4)]Gal(b1-4)Glc
Outline: as §1

[46] = molecular target: Neu5Gc(a2-3)Gal(b1-4)GlcNAc(b1-3)Gal(b1-4)GlcNAc(b1-2)Man(a1-3)[Neu5Gc(a2-3)Gal(b1-4)GlcNAc(b1-3)Gal(b1-4)GlcNAc(b1-2)Man(a1-6)]Man(b1-4)GlcNAc(b1-4)GlcNAc
Outline: as §1

[47] = molecular target: Neu5Gc(a2-8)Neu5Gc(a2-3)Gal(b1-4)GlcNAc
Outline: as §1

[48] = molecular target: Neu5Gc(a2-8)Neu5Gc(a2-3)Gal(b1-4)GlcNAc(b1-3)Gal(b1-4)GlcNAc
Outline: as §1

B1: MAA (Maackia amurensis), P0DKL3 (protein)
chain: MATSNSKPTQVLLATFLTFFFLLLNNVNSSDELSFTINNFVPNEADLLFQGEASVSSTGVLQLTRVENGQPQKYSVGRALYAAPVRIWDNTTGSVASFSTSFTFVVKAPNPDITSDGLAFYLAPPDSQIPSGSVSKYLGLFNNSNSDSSNQIVAVELDTYFAHSYDPWDPNYRHIGIDVNGIESIKTVQWDWINGGVAFATITYLAPNKTLIASLVYPSNQTTFSVAASVDLKEILPEWVRVGFSAATGYPTEVETHDVLSWSFTSTLEANCDAATENNVHIARYTA
**Q.** Which “glycan array binding signal (z-score)” value [1] does the source give for B1 here?
**A.** -0.221

**Q.** What about the “glycan array binding signal (z-score)” value [2] of the same binder?
**A.** -0.262

**Q.** What about the “glycan array binding signal (z-score)” value [3] of the same binder?
**A.** -0.059

**Q.** What about the “glycan array binding signal (z-score)” value [4] of the same binder?
**A.** -0.191

**Q.** What about the “glycan array binding signal (z-score)” value [5] of the same binder?
**A.** -0.152

**Q.** And the “glycan array binding signal (z-score)” value [6]?
**A.** -0.153

**Q.** And the “glycan array binding signal (z-score)” value [7]?
**A.** -0.228

**Q.** What about the “glycan array binding signal (z-score)” value [8] of the same binder?
**A.** -0.128

**Q.** What about the “glycan array binding signal (z-score)” value [9] of the same binder?
**A.** -0.178

**Q.** And the “glycan array binding signal (z-score)” value [10]?
**A.** -0.094

**Q.** What about the “glycan array binding signal (z-score)” value [11] of the same binder?
**A.** -0.2

**Q.** What about the “glycan array binding signal (z-score)” value [12] of the same binder?
**A.** 2.89

**Q.** And the “glycan array binding signal (z-score)” value [13]?
**A.** 0.162

**Q.** What about the “glycan array binding signal (z-score)” value [14] of the same binder?
**A.** -0.243

**Q.** And the “glycan array binding signal (z-score)” value [15]?
**A.** -0.145

**Q.** What about the “glycan array binding signal (z-score)” value [16] of the same binder?
**A.** -0.219

**Q.** And the “glycan array binding signal (z-score)” value [17]?
**A.** -0.204

**Q.** And the “glycan array binding signal (z-score)” value [18]?
**A.** 0.122

**Q.** What about the “glycan array binding signal (z-score)” value [19] of the same binder?
**A.** -0.204

**Q.** And the “glycan array binding signal (z-score)” value [20]?
**A.** -0.212

**Q.** And the “glycan array binding signal (z-score)” value [21]?
**A.** 1.5

**Q.** What about the “glycan array binding signal (z-score)” value [22] of the same binder?
**A.** 5.2

**Q.** What about the “glycan array binding signal (z-score)” value [23] of the same binder?
**A.** 6.87

**Q.** And the “glycan array binding signal (z-score)” value [24]?
**A.** 6.25

**Q.** What about the “glycan array binding signal (z-score)” value [25] of the same binder?
**A.** 4.71

**Q.** What about the “glycan array binding signal (z-score)” value [26] of the same binder?
**A.** 7.75

**Q.** What about the “glycan array binding signal (z-score)” value [27] of the same binder?
**A.** -0.197

**Q.** What about the “glycan array binding signal (z-score)” value [28] of the same binder?
**A.** -0.186

**Q.** And the “glycan array binding signal (z-score)” value [29]?
**A.** 2.31

**Q.** What about the “glycan array binding signal (z-score)” value [30] of the same binder?
**A.** -0.161

**Q.** What about the “glycan array binding signal (z-score)” value [31] of the same binder?
**A.** -0.226

**Q.** What about the “glycan array binding signal (z-score)” value [32] of the same binder?
**A.** 0.282

**Q.** And the “glycan array binding signal (z-score)” value [33]?
**A.** -0.236

**Q.** What about the “glycan array binding signal (z-score)” value [34] of the same binder?
**A.** -0.2

**Q.** And the “glycan array binding signal (z-score)” value [35]?
**A.** -0.163

**Q.** And the “glycan array binding signal (z-score)” value [36]?
**A.** -0.173

**Q.** What about the “glycan array binding signal (z-score)” value [37] of the same binder?
**A.** -0.229

**Q.** And the “glycan array binding signal (z-score)” value [38]?
**A.** 1.17

**Q.** What about the “glycan array binding signal (z-score)” value [39] of the same binder?
**A.** 1.27

**Q.** What about the “glycan array binding signal (z-score)” value [40] of the same binder?
**A.** 1.22

**Q.** And the “glycan array binding signal (z-score)” value [41]?
**A.** -0.236

**Q.** What about the “glycan array binding signal (z-score)” value [42] of the same binder?
**A.** 0.454

**Q.** What about the “glycan array binding signal (z-score)” value [43] of the same binder?
**A.** -0.257

**Q.** What about the “glycan array binding signal (z-score)” value [44] of the same binder?
**A.** 0.479

**Q.** And the “glycan array binding signal (z-score)” value [45]?
**A.** -0.155

**Q.** And the “glycan array binding signal (z-score)” value [46]?
**A.** 2.07

**Q.** What about the “glycan array binding signal (z-score)” value [47] of the same binder?
**A.** 0.744

**Q.** What about the “glycan array binding signal (z-score)” value [48] of the same binder?
**A.** 1.13
